Screen size: about 400,000 compounds; about 2,100 (0.53%) were called active. Not shown: some 14% with an inconclusive outcome. No rule for the calls is given here. The full list was thinned out, with actives kept by preference.

Sequence of Ataxin-2 (Homo sapiens) (Q99700 whole entry): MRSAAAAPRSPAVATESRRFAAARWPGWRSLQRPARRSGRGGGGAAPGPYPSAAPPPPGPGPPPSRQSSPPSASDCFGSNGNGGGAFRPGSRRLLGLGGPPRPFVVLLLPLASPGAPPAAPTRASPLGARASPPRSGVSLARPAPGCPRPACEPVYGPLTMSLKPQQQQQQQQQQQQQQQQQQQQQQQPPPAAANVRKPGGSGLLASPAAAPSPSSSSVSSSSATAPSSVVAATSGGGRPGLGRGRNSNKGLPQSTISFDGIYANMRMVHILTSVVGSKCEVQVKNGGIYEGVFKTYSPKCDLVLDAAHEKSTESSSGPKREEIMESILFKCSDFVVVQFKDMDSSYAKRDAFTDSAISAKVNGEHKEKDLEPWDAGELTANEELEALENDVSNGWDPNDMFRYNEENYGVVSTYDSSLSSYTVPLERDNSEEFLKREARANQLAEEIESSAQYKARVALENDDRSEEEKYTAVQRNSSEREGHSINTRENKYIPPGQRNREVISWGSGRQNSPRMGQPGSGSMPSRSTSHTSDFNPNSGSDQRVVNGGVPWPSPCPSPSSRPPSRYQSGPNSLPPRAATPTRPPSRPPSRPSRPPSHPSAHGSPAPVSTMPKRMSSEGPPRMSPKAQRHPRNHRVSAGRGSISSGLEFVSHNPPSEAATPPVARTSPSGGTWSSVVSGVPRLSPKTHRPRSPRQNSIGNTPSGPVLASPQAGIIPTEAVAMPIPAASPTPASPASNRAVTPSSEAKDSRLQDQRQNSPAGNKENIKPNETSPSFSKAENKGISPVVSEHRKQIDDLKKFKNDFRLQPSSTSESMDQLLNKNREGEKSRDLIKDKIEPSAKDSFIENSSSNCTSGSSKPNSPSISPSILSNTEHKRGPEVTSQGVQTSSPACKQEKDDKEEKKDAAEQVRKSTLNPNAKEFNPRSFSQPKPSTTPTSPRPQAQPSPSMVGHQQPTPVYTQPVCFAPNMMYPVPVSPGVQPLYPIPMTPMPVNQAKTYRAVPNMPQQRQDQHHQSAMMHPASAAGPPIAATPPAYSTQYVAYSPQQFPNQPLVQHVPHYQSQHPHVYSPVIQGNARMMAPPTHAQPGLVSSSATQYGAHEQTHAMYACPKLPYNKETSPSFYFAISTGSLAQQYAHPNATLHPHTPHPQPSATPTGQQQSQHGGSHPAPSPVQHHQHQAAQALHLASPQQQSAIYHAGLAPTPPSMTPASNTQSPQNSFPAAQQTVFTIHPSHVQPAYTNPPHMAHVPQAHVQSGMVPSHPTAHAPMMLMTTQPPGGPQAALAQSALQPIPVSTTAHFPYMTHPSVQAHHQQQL

The test has as its target Ataxin-2 (Homo sapiens) (UniProt Q99700). Nature of the test: qHTS for Inhibitors of ATXN expression. The test is classed as functional.
Take `CCn1c(SCC(=O)Nc2cc(C)on2)nc2sc3c(c2c1=O)CCCC3`: the Potency is 10 µM (active).
Regarding `CCOC(=O)c1c(C)[nH]c(C(=O)COC(=O)CCNS(=O)(=O)c2ccc(NC(C)=O)cc2)c1C`, the Potency result is “inactive”.
`CCCn1nc(NC(=O)c2ccco2)c2cc3ccc(C)cc3nc21`: the Potency result was “inactive”.
Regarding `CCCc1cc(=O)oc2c(C)c(O)c(CN3CCCCC3)cc12`, the Potency entry was “inactive”.
Regarding `CCOc1ccc2[nH]c3ccc4nonc4c3c2c1`, the Potency result is “inactive”.
Turning to `NS(=O)(=O)c1ccc2nc(NC(=O)c3ccc(Br)o3)sc2c1`, the Potency result is “inactive”.
As for `CCOC(=O)C1CCCN(C(=O)c2sc3nc4n(c(=O)c3c2C)CCC4)C1` (stereo unspecified), the Potency result is “inactive”.
Next, `CC(C)CC(COCc1cccc(C(F)(F)F)c1)N1CCN(C(=O)c2cccc(C(F)(F)F)c2)CCC1=O` (stereo unspecified): 31.6 µM (active).
`CCOc1ccc(NC(=O)c2cc3ccccc3cc2O)cc1`: the Potency entry was “inactive”.
`O=C(NC(=O)c1c(F)cccc1F)O/N=C1\CCCc2occc21`: the Potency result was “inactive”.
Then `CC(=O)Nc1ccc(C2=NN(c3ccccc3)C(c3ccccc3)C2)cc1` (stereo unspecified), with “inactive”; and `CCN(CC)C(=O)c1cccc(-c2csc(C(O)c3ccccc3)n2)c1` (stereo unspecified), with 35.5 µM (active); and `Cc1ccccc1NC(=O)c1nn(C)c(C(=O)Nc2ccccc2C)c1[N+](=O)[O-]`, with “inactive”.
`O=C(Cc1ccc(NC2=NC3CS(=O)(=O)CC3S2)cc1)N1CCN(c2ccc(F)cc2)CC1` (stereo unspecified): the Potency entry is “inactive”.
In the case of `CCCSc1nnc(NC(=O)c2sc3nc(-c4cccs4)ccc3c2N)s1`, the Potency result is “inactive”.
`Cc1nc(Cl)c2c(n1)N=C1CCCC(O)=C1O2`: the Potency result was “inactive”.
Consider `CCOc1ncccc1C(=O)OCC(=O)NC(=O)NC(C)C`, for which the Potency entry was “inactive”.
As for `C=CCNC(=O)c1c(N)n(-c2cccc(S(N)(=O)=O)c2)c2nc3ccccc3nc12`, the Potency entry was “inactive”.
Then `Cc1cc(/C=C(\C#N)C(=O)NC2CCCCCC2)c(C)n1C`, with “inactive”.
Then `C[C@@H]1CN([C@H](C)CO)C(=O)c2cccc(NC(=O)Nc3ccc(C(F)(F)F)cc3)c2O[C@H]1CN(C)S(=O)(=O)c1cccs1`, with 28.2 µM (active); and `CCOC(=O)c1sc2nc(C)nc(Nc3ccc(OC)c(OC)c3)c2c1C`, with “inactive”; and `Cc1ccc(-n2c(=O)c(C#N)cc3c(=O)n4ccccc4nc32)cc1`, with “inactive”.
Turning to `CC(C)(C)c1ccc(C(=O)CC(Sc2ccc(Cl)cc2)C(=O)O)cc1` (stereo unspecified), the Potency was 39.8 µM (active).
Consider `COc1ccc(Nc2ccnc(Nc3ccc(OC)cc3)n2)cc1`, for which the Potency entry was “inactive”.
With `CCOC(=O)c1cc2c(=O)n3ccccc3nc2n(Cc2ccco2)/c1=N/C(=O)c1cccc(OC)c1`, the Potency result was “inactive”.
Regarding `C=CC[C@@H](Cc1ccc(F)cc1)C(=O)OC[C@H]1CCCN1C(=O)[C@H](CC=C)CC(=O)N(CCO)Cc1ccccc1`, the Potency is 35.5 µM (active).
Consider `O=c1oc2c(CN3CCOCC3)c(O)ccc2cc1-c1ccccc1`, for which the Potency entry is “inactive”.
`N#Cc1c(N2CCCC2)ccc(Br)c1Cl`: the Potency result was “inactive”.
Then `COc1ccc2cc3cc(C(=O)Nc4ccc5c(c4)OCCO5)oc3nc2c1`, with 28.2 µM (active).
Next, `O=C1CSC(=S)N1N=Cc1cccc(OCc2ccccc2)c1`: “inactive”; `Nc1cc([N+](=O)[O-])ccc1Nc1ccc(O)cc1`: 44.7 µM (active); `NNC(=O)c1oc2nc(-c3ccccc3)cc(-c3ccccc3)c2c1N`: “inactive”.
`N#Cc1cc2c(=O)n3ccccc3nc2n(Cc2cccnc2)c1=O`: the Potency entry was “inactive”.
Consider `COc1ccc(-c2cc(C(F)(F)F)c3c(N)c(C(=O)NCCSC)sc3n2)cc1`, for which the Potency entry is “inactive”.
In the case of `CN1CCN(C(=O)CCN2C(=O)/C(=C\c3ccc(F)cc3)SC2=S)CC1`, the Potency is 39.8 µM (active).
Take `O=C(NCCO)/C(=C\c1ccco1)NC(=O)c1cccs1`: the Potency entry was “inactive”.
Then `NC(=O)c1sc2nnc(-c3ccccc3)c(-c3ccccc3)c2c1N`, with “inactive”; and `COn1c(C)c(C)c2c3nonc3ccc21`, with “inactive”.
As to `c1ccc(COc2ncnc3c2ncn3CCCNCC(c2ccccc2)c2ccccc2)cc1`, the Potency was 25.1 µM (active).
On to `CCCCN1C(=O)C(O)(CC(=O)c2ccc(C)cc2C)c2cc(Br)ccc21` (stereo unspecified), for which the Potency is 31.6 µM (active).
Turning to `COc1ccc(C(=O)NCCNc2nc3c(C)cccc3cc2C#N)cc1OC`, the Potency result was “inactive”.
Then `CCn1nc(NC(=O)COC)c2cc3cc(C)ccc3nc21`, with “inactive”; and `O=C(CSc1cn(CCNC(=O)c2cccc(C(F)(F)F)c2)c2ccccc12)Nc1ccc2c(c1)OCCO2`, with 35.5 µM (active).
Consider `Nc1c(C(=O)N2CCCC2)sc2nc(-c3ccccc3)ccc12`, for which the Potency entry was “inactive”.
`NC(=O)c1cc2ccc(O)cc2o/c1=N\Cc1ccccc1`: the Potency result was “inactive”.
For the compound `COCCCn1c(=N)c(C(=O)NC2CCCCC2)cc2c(=O)n3ccccc3nc21`, the Potency result was “inactive”.
With `O=C1Cc2ccccc2C(=O)N1Cc1cccc(Cl)c1`, the Potency result is “inactive”.
For `Cc1cc2oc(=O)cc(Cn3ncc(Cl)c(Cl)c3=O)c2cc1Cl`, the Potency was 39.8 µM (active).
In the case of `O=C1C(Br)=C(c2ccccc2)C(c2ccccc2)=C1c1ccccc1`, the Potency is 39.8 µM (active).
Regarding `Cc1ccc(S(=O)(=O)Nc2nc3n(n2)C(c2ccccc2Cl)C=C(c2ccccc2)N3)cc1` (stereo unspecified), the Potency entry is “inactive”.
In the case of `CC(C)C(N)c1csc(NC(=O)Nc2cccc(C(F)(F)F)c2)n1` (stereo unspecified), the Potency was 35.5 µM (active).
`Fc1cccc(/C=N/Nc2cc(N3CCOCC3)ncn2)c1`: the Potency entry is “inactive”.
Take `CCc1cc2c(CN3CCN(C)CC3)cc(=O)oc2cc1O`: the Potency entry is “inactive”.
As to `CC(=O)N1c2c(cc(Br)cc2S(=O)(=O)NCc2ccc(C)cc2)CC1C` (stereo unspecified), the Potency result is “inactive”.
On to `COC(=O)c1ccccc1SCC(=O)Nc1ccc(N2CCOCC2)cc1`, for which the Potency result was “inactive”.
With `O=C(OCc1ccccc1)c1ccc(NCc2cc(O)ccc2O)cc1`, the Potency is 8.91 µM (active).
As for `Cc1ccc(N2C(=O)/C(=C\Nc3ccccc3-c3nnc(S)nc3O)c3ccccc3C2=O)c(C)c1`, the Potency was 17.8 µM (active).
Take `OC[C@@H]1[C@@H](c2ccc(F)cc2)C(c2cccc(Cl)c2)=NN1c1ccccc1`: the Potency entry is “inactive”.
`O=C(c1ccc(Br)cc1)c1sc(N2CCOCC2)nc1-c1ccccc1`: the Potency entry was “inactive”.
As to `N#CCSc1ccc2nc(-c3ccccc3)cn2n1`, the Potency entry was “inactive”.
Then `COC(=O)c1cc2c(s1)-c1cc(F)ccc1OC2`, with “inactive”; and `CCCCn1c(OC(=S)N(CC)CC)cc(C)nc1=S`, with 35.5 µM (active).
`CN(C)CC(O)CN(c1ccccc1)c1ccccc1` (stereo unspecified): the Potency result is “inactive”.
Take `COC(=O)c1ccc(C(=O)N(CCN(C)C)c2nc3c(Cl)cccc3s2)cc1`: the Potency result is “inactive”.
With `CCOC(=O)C1=C(COC(=O)COc2cccc(C)c2C)NC(=O)NC1C` (stereo unspecified), the Potency result was “inactive”.
For the compound `O=C(CN(c1cccc(C(F)(F)F)c1)S(=O)(=O)c1ccc(Cl)c([N+](=O)[O-])c1)NCc1ccccc1Cl`, the Potency was 39.8 µM (active).
For the compound `O=C(NC1CCC(O)CC1)c1cc(-c2ccco2)nc2ccccc12` (stereo unspecified), the Potency result is “inactive”.
With `Brc1ccc(N/N=C(/N=Nc2nn[nH]n2)c2ccccc2)cc1`, the Potency is 35.5 µM (active).
Then `Cc1c(C)c2cc(Cl)c(O)c(CN3CCN(C)CC3)c2oc1=O`, with “inactive”; and `COc1ccc(C(=O)/C=C/C(=O)N(CC(=O)NCCC(C)C)Cc2cccs2)c(O)c1`, with 31.6 µM (active).
For the compound `Cc1[nH]c2ccccc2c1/C=N/Nc1ccc([N+](=O)[O-])cc1`, the Potency result is “inactive”.
On to `O=C(N/N=C/c1c(O)ccc2ccccc12)c1[nH]ncc1Br`, for which the Potency result is “inactive”.
In the case of `CCn1c2ccccc2nc2cc3c(cc21)c(Cl)c(=O)c1ccccc13`, the Potency is 7.94 µM (active).
Take `Cc1ccc(-c2nnn3c2nc(NCCc2ccc(S(N)(=O)=O)cc2)c2ccccc23)cc1`: the Potency result is “inactive”.
Consider `O=C(O)c1cc(/C=C/c2ccc(N3CCOCC3)cc2)nc2ccccc12`, for which the Potency result is “inactive”.
On to `O=c1cc(CN2CCN(S(=O)(=O)c3ccc4c(c3)OCCO4)CC2)c2ccc(O)cc2o1`, for which the Potency entry is “inactive”.
For `C(=C\c1ccco1)/C1=NN(c2ccccc2)C(c2ccco2)C1` (stereo unspecified), the Potency result was “inactive”.
Turning to `CNS(=O)(=O)c1ccc2c3c(cccc13)C(=O)N2C`, the Potency entry is “inactive”.
Consider `CCN(C(=O)CSc1nc2n[nH]c(C)c2c(=N)n1-c1cccc(OC)c1)c1cccc(C)c1`, for which the Potency was 22.4 µM (active).
As to `Cc1cc(C)c2c(N)c(C(=O)C(C)(C)C)sc2n1`, the Potency result was “inactive”.
Then `Cc1cccc(N2C(=O)/C(=C\Nc3ccccc3)c3ccccc3C2=O)n1`, with “inactive”; and `N#Cc1c(-c2ccccc2)c(C#N)c2nc3ccccc3n2c1N`, with “inactive”; and `Cc1cccc(OCCn2c(NC(=O)c3ccco3)nc3ccccc32)c1`, with 39.8 µM (active).
Regarding `COc1ccc2c(c1)CCc1cn3ncc(C#N)c3nc1-2`, the Potency entry was “inactive”.
Take `OCCn1ccc(-c2ccccc2OCc2ccc(F)cc2)n1`: the Potency entry is “inactive”.
Turning to `N#CCCN(C(=O)CCl)c1cccc(Cl)c1`, the Potency was 8.91 µM (active).
For the compound `CCOc1cc(C2c3c(-c4ccc(Br)cc4)n[nH]c3C(=O)N2c2ccc(Cl)cc2)ccc1O` (stereo unspecified), the Potency is 28.2 µM (active).
Then `CC(=O)Nc1ccc(S(=O)(=O)N2CCN(c3nc(NC4CCCC4)c4ccccc4n3)CC2)cc1`, with 31.6 µM (active).
As to `Fc1ccc(Br)cc1C1C=C(c2cccnc2)Nc2ncnn21` (stereo unspecified), the Potency result is “inactive”.
As for `CCOC(=O)c1cc2c(=O)n3ccccc3nc2n(CC2CCCO2)/c1=N\C(C)=O` (stereo unspecified), the Potency entry was “inactive”.
Next, `CC(=O)NCCNc1nc2c(-c3cccc(C(F)(F)F)c3)nnn2c2ccccc12`: “inactive”.
For the compound `CN(CCOc1ccc(Cl)cc1)C(=O)c1ccccc1SCC(=O)N1CCCC1`, the Potency result was “inactive”.
As for `Cc1cc2[nH]c3c4ccccc4nc(C)c3c2cc1C`, the Potency was 28.2 µM (active).
As for `COc1cccc(NC(=O)c2sc3nc(C)c(C(=O)Nc4ccc(C)cc4C)c(-c4ccc(Br)cc4)c3c2N)c1`, the Potency entry is “inactive”.
Next, `Cc1cc(C)cc(NC2=C(c3ccccc3)C(=O)c3ccccc32)c1`: 20 µM (active); `CCc1ccc(OCCn2c(C3CC(=O)N(Cc4ccc(F)cc4)C3)nc3ccccc32)cc1` (stereo unspecified): 39.8 µM (active); `FC(F)(F)c1nnc(-c2ccccc2)nc1Sc1ccccc1`: 39.8 µM (active).
Consider `CCOc1ccc(N(C)S(=O)(=O)c2c[nH]cn2)cc1`, for which the Potency entry was “inactive”.
`COc1ccc(C(=O)Nc2ccc(S(=O)(=O)Nc3nccc(C)n3)cc2)cc1[N+](=O)[O-]`: the Potency result was “inactive”.
Regarding `Cc1c(CC(=O)NCc2ccccc2Cl)c(=O)oc2cc(O)ccc12`, the Potency result is “inactive”.
With `COc1cccc(/C=N/NC(=O)c2cnn(-c3ccccc3)c2N)c1`, the Potency entry is “inactive”.

For the origin of these results see ChEMBL document CHEMBL1201862, “PubChem BioAssay data set” (2004).
